These results are taken from PubChem BioAssay (NCATS).

What all share (assay): qHTS profiling for inhibitors of Plasmodium falciparum proliferation (AID 504749); further: nearly all actives have a fitted effect of over 60% in size
Holding throughout (conditions): P. falciparum in erythrocytes, SYBR Green DNA, 72 h; series mostly up to 28.7 µM
Background: In qHTS, concentration-response curves come from the screen itself.

One test has as its system CP238. In short, it runs like this:
(§1)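 P. falciparum-infected erythrocytes (0.3% parasitemia, 2.5% hematocrit) incubated with compound 72 h at 37 C, 5% CO2. Parasite DNA detected by SYBR Green after lysis, overnight at room temperature; normalised to 0.29 uM artemisinin and DMSO.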

Another test deals with CP247. In short, it runs like this: as §1
The test system of the next test is CP250. Summed up:
as §1

The subject of another test is CP252. In short, it runs like this: as §1
The subject of another test is CP256. In short, it runs like this: as §1
The next test deals with CP260. Summed up:
as §1

The next test concerns CP262. In short, it runs like this: as §1
The test system of a further test is CP265. Summed up:
as §1

The next test concerns CP268. Summed up: as §1
The next test has as its system CP266. In short, it runs like this:
as §1

SMILES strings stand for the structures. Records with an inconclusive call do not appear. Calls of active or inactive are those of the source. The call rests on the fitted dose curve; in most records, active means well fitted inhibition curve with a large enough effect; inconclusive means small, poorly fitted or top-dose-only effect; inactive means flat fitted curve, though single readings scatter.
Potency means the concentration at half of the fitted maximal effect.

On to `C[C@H]1O[C@@H](n2cc(F)c(=O)[nH]c2=O)[C@H](O)[C@@H]1O`, for which the Potency result with CP238, in the test on CP247, in the test on CP250, in the test with CP252, with CP256 and with CP260 was “inactive” throughout. Also, the Potency entry in the test with CP262, in the test with CP265 and with CP268 was “inactive” each time.
On to `CC1(C)CO[C@@H](CC(=O)O)CN1`, for which the Potency result with CP238, in the test with CP247, with CP250, in the test on CP252, with CP256 and in the test on CP260 was “inactive” in each case. The Potency entry in the test on CP262, in the test with CP265, in the test on CP266 and in the test on CP268 was “inactive” in each case.
As to `Cc1cc(CC(=O)O)n(C)c1C(=O)c1ccc(Cl)cc1`, the Potency result in the test with CP238, in the test with CP247, in the test on CP250, in the test on CP252, in the test on CP256 and with CP260 was “inactive” in each case. Further, the Potency entry in the test with CP262, in the test with CP265, in the test on CP266 and with CP268 was “inactive” each time.
As for `Cc1cc2c(cc1S(N)(=O)=O)S(=O)(=O)CCC2`, the Potency result with CP238, in the test on CP247, with CP250, in the test with CP252, with CP256 and in the test on CP260 was “inactive” each time. The Potency result in the test on CP262, with CP265, with CP266 and in the test on CP268 was “inactive” throughout.
Regarding `CC(=O)c1ccc2c(c1)N(CCCN(C)C)c1ccccc1S2`, the Potency result in the test with CP238, with CP247, in the test with CP250, in the test on CP252, in the test on CP256 and with CP260 was “inactive” in each case. In addition, the Potency result in the test on CP262, with CP265, in the test on CP266 and in the test on CP268 was “inactive” in each case.
Consider `CCCCN(CCCC)CCCOC(=O)c1ccc(N)cc1`, for which the Potency entry in the test on CP238, in the test on CP247, in the test on CP250, with CP252, with CP256 and with CP260 was “inactive” in each case. For the same compound, the Potency result in the test on CP262, with CP266 and in the test on CP268 was “inactive” each time.
Take `O=C1NC(=O)[C@@]2(CCOc3ccc(F)cc32)N1`: the Potency result in the test with CP238, in the test with CP247, in the test on CP250, in the test on CP252, in the test with CP256 and in the test on CP260 was “inactive” throughout. In addition, the Potency entry in the test with CP262, with CP265 and in the test with CP268 was “inactive” each time.
`C#CCN(C)Cc1ccccc1`: the Potency result in the test with CP238, in the test with CP247, with CP250, with CP252, in the test on CP256 and with CP260 was “inactive” in each case. Moreover, the Potency result with CP262, in the test on CP265 and in the test with CP268 was “inactive” each time.
As for `CN1CCN(C2Cc3ccccc3Sc3ccc(Cl)cc32)CC1` (centres undefined), the Potency result in the test with CP238, in the test with CP247, in the test with CP250, in the test on CP252, in the test with CP256 and in the test on CP262 was “inactive” throughout. Moreover, the Potency result in the test with CP265 and with CP266 was “inactive” each time.
For `CCCCN1CCCC[C@H]1C(=O)Nc1c(C)cccc1C`, the Potency result with CP238, in the test on CP247, in the test on CP250, in the test on CP252, with CP256 and in the test with CP260 was “inactive” throughout. In addition, the Potency entry in the test on CP262, in the test with CP266 and in the test on CP268 was “inactive” each time.
On to `CC1=C(CC(=O)O)c2cc(F)ccc2/C1=C\c1ccc(S(C)=O)cc1` (centres undefined), for which the Potency result in the test on CP238, in the test with CP247, with CP250, in the test with CP252, in the test on CP256 and in the test on CP260 was “inactive” throughout. Moreover, the Potency entry in the test on CP262, in the test on CP265 and in the test on CP268 was “inactive” each time.
For `Cc1cc(N)c2ccccc2[n+]1CCCCCCCCCC[n+]1c(C)cc(N)c2ccccc21`, the Potency in the test on CP238 is 0.282 µM (active); in the test with CP247 it was 1.58 µM (active); in the test with CP250, 0.708 µM (active); in the test on CP252 it was 0.447 µM (active); in the test with CP256, 0.0794 µM (active); in the test with CP260, 0.631 µM (active). The values for the Potency in the test on CP262, in the test with CP265 and in the test on CP268 were 0.181 µM (active), 0.0004 µM (active) and 0.572 µM (active), respectively.
With `CCCCC(CC)COC(=O)c1ccccc1O` (centres undefined), the Potency entry in the test on CP238, in the test on CP247, in the test with CP250, in the test on CP252, in the test on CP256 and in the test with CP260 was “inactive” each time. Besides, the Potency entry with CP262, with CP265, in the test with CP266 and in the test with CP268 was “inactive” each time.
As to `NC(CSCC(=O)O)C(=O)O` (centres undefined), the Potency entry in the test with CP238, in the test on CP247, in the test on CP250, in the test on CP252, with CP256 and with CP260 was “inactive” throughout. The Potency result with CP262, with CP265 and in the test on CP268 was “inactive” throughout.
Regarding `Cc1cccc(C)c1NC(=O)CN(CC(=O)O)CC(=O)O`, the Potency entry with CP238, in the test with CP247, with CP250, with CP252, with CP256 and in the test with CP260 was “inactive” in each case. Besides, the Potency entry in the test on CP262, with CP265, with CP266 and in the test on CP268 was “inactive” each time.
As to `Nc1nc2c(ncn2CCC(CO)CO)c(=O)[nH]1`, the Potency entry in the test on CP238, in the test on CP247, in the test on CP250, in the test on CP252, in the test on CP256 and in the test on CP260 was “inactive” in each case. Moreover, the Potency entry in the test with CP262, in the test on CP265 and with CP268 was “inactive” in each case.
For `CCN(CC)CCSC(=O)C(c1ccccc1)c1ccccc1`, the Potency entry with CP238, in the test with CP247, with CP250, in the test on CP252, in the test on CP256 and in the test with CP260 was “inactive” each time. Besides, the Potency entry with CP262, with CP265, in the test on CP266 and in the test on CP268 was “inactive” in each case.
For `CC(C)(C)C(=O)NCCCC(=O)O`, the Potency result in the test with CP238, in the test with CP247, in the test with CP250, with CP252, in the test on CP256 and in the test with CP262 was “inactive” throughout. Besides, the Potency entry in the test on CP265, with CP266 and in the test on CP268 was “inactive” throughout.
With `CNC(=O)Oc1ccc2c(c1)[C@]1(C)CCN(C)[C@@H]1N2C`, the Potency in the test on CP238 is 1.78 µM (active); in the test with CP247, 1.58 µM (active); in the test with CP250 it was 1.58 µM (active); in the test on CP252, 1.78 µM (active); with CP256, 2 µM (active); in the test with CP260, 8.91 µM (active). Further, the Potency with CP265 was 1.58 µM (active).
As for `CC(=O)Oc1ccc(C2(c3ccc(OC(C)=O)cc3)C(=O)Nc3ccccc32)cc1`, the Potency entry in the test with CP238, in the test with CP247, in the test on CP250, in the test on CP252, with CP256 and in the test with CP260 was “inactive” throughout. For the same compound, the Potency entry in the test with CP262, with CP265, in the test with CP266 and in the test with CP268 was “inactive” throughout.
As to `CC[C@@]1(c2ccccc2)NC(=O)N(C)C1=O`, the Potency entry in the test with CP238, in the test on CP247, in the test on CP250, with CP252, in the test with CP256 and in the test on CP260 was “inactive” in each case. For the same compound, the Potency result with CP265, in the test with CP266 and with CP268 was “inactive” each time.
In the case of `CCOc1ccc2ccccc2c1C(=O)N[C@@H]1C(=O)N2[C@@H]1SC(C)(C)[C@@H]2C(=O)O`, the Potency entry in the test with CP238, in the test on CP247, with CP250, in the test with CP252, in the test with CP256 and in the test on CP260 was “inactive” in each case. Moreover, the Potency entry in the test with CP262, in the test on CP265, with CP266 and in the test on CP268 was “inactive” in each case.
As for `CC(O)CN(CCN(CC(C)O)CC(C)O)CC(C)O` (centres undefined), the Potency entry in the test on CP238, in the test on CP247, with CP250, in the test with CP252, with CP256 and in the test with CP260 was “inactive” throughout. In addition, the Potency entry in the test with CP262, with CP265 and in the test on CP268 was “inactive” in each case.
For `Cc1cc(C(C#N)c2ccc(Cl)cc2)c(Cl)cc1NC(=O)c1cc(I)cc(I)c1O` (centres undefined), the Potency entry in the test on CP238, with CP247, in the test on CP250, with CP252, with CP256 and in the test on CP260 was “inactive” in each case. Further, the Potency result with CP262, in the test on CP265, with CP266 and in the test on CP268 was “inactive” each time.
As for `O=C(Oc1ccccc1C(=O)O)c1ccccc1O`, the Potency entry with CP238, with CP247, in the test on CP250, in the test with CP252, in the test with CP256 and in the test with CP260 was “inactive” throughout. The Potency result in the test on CP262, with CP265, in the test with CP266 and with CP268 was “inactive” throughout.
Take `Cc1ccc2nc(N)[nH]c(=O)c2c1Sc1ccncc1`: the Potency in the test with CP250 is 2.24 µM (active); in the test with CP252, 1.58 µM (active); in the test on CP256, 10 µM (active); in the test with CP260 it was 11.2 µM (active); in the test with CP265, 10 µM (active). In addition, the Potency entry in the test with CP266 was “inactive”.
